Out of some 2,300 compounds screened, about 1,000 (43%) were called active. The set was probably picked from earlier hits. These entries were drawn from the full list. Unmarked numbers belong to inactive results.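 How the source made its calls: active means compounds inhibiting the enzyme by at least 50% at 15 µM in any one of the replicates; inactive means the rest.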

Fatty acid synthase (Homo sapiens), sequence (P49327 whole entry, looked up, the tested form may be a part): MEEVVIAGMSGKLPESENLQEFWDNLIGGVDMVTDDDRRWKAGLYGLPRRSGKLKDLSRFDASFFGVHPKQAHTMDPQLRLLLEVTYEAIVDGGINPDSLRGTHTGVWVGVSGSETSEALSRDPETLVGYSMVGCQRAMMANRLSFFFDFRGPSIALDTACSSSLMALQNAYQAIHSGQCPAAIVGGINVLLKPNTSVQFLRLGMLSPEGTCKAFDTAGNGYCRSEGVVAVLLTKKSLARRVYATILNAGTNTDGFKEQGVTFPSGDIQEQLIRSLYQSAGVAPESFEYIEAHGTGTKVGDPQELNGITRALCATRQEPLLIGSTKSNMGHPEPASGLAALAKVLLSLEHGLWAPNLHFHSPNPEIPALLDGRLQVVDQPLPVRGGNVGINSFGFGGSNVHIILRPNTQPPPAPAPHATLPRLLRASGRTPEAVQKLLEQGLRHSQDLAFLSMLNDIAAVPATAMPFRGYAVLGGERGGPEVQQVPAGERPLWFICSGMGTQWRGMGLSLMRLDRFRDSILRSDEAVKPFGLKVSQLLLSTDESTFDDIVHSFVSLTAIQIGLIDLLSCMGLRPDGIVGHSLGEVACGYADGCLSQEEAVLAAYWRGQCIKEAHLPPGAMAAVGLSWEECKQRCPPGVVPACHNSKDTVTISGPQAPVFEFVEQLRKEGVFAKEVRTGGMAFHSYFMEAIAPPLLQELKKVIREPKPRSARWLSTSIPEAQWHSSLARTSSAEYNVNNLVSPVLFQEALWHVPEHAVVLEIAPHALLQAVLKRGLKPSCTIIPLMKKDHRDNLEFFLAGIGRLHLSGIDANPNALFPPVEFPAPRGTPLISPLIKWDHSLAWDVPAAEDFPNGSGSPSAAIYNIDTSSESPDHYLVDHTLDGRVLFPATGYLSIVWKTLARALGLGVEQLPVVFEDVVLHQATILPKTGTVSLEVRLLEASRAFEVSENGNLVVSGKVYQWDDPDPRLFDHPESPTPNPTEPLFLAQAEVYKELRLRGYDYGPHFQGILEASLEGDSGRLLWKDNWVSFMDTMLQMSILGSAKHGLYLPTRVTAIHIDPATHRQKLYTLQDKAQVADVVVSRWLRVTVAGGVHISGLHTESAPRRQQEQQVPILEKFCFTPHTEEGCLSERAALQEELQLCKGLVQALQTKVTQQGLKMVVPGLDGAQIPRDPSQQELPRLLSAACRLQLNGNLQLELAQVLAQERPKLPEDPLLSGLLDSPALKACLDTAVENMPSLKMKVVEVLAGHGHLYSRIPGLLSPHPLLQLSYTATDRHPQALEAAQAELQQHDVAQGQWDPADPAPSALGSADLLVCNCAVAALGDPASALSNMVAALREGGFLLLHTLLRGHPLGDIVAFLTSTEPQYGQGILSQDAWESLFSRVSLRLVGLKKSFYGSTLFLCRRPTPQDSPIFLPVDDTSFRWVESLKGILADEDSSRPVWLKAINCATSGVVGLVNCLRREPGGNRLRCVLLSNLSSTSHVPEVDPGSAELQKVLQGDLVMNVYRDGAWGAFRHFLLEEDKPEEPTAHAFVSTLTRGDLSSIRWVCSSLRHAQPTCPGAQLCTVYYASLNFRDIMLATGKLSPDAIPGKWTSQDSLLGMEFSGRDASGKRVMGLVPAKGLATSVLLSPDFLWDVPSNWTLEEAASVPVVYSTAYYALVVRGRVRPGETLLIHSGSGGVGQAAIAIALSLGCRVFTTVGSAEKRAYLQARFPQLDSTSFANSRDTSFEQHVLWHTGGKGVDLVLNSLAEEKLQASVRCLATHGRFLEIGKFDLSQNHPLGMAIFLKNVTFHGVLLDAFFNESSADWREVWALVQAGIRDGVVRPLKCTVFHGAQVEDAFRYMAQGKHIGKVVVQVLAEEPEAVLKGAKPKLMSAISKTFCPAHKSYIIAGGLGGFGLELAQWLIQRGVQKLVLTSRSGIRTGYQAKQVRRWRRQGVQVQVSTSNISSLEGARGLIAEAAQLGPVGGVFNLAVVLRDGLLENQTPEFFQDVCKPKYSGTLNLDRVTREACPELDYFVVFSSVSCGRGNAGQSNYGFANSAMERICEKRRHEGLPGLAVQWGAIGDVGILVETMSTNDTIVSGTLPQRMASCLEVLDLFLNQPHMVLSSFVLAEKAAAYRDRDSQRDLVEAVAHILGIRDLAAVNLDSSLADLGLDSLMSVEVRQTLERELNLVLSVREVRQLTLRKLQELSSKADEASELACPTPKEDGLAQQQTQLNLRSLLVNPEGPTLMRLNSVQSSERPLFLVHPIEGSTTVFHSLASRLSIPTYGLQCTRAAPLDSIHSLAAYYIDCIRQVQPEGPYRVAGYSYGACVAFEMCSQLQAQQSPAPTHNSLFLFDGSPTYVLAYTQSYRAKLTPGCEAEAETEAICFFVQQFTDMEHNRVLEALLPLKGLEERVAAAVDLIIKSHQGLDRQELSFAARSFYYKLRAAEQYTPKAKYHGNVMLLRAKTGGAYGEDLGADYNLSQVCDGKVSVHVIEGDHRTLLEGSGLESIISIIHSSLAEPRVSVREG

The assay has as its target Fatty acid synthase (Homo sapiens) (UniProt P49327). Nature of the assay: FAS thioesterase domain inhibitors, confirmation, biochemical, fluorescence intensity, single concentration (AID 624325).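 Further: 0% = enzyme with DMSO only and 100% = wells lacking enzyme.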 The settings on record: recombinant FAS-TE, OMFH fluorogenic substrate, at 15 µM, stronger effect = higher value.
One may read the inhibition as the change of the read-out against control, counted positive when it falls. In the case of `CC(NC(=O)Nc1cccc([N+](=O)[O-])c1)c1ccc2c(c1)OCO2` (stereo not drawn), the inhibition was 84.4% (active). As for `O=C(C[C@H]1C[C@H](C(=O)N2CCOCC2)[C@@]2(CCC3CCCC3)c3[nH]c4ccc(Cl)cc4c3CCN2C1=O)NCc1ccco1`, the inhibition was 27.4%.

Consider `Cc1cccc(N2C(=O)N3[C@H](c4ccc(F)cc4)[C@@H]4C(=O)N(C5CCCCC5)C(=O)[C@@H]4[C@]3(Cc3ccccc3)C2=O)c1`, for which the inhibition was 10.1%. Take `CC1=CC(=C(C#N)c2nc3ccccc3s2)C=C(C)N1c1ccc(F)cc1F`: the inhibition is -32.7%. Consider `CCN1C(=O)[C@H]2[C@@H](c3ccc(SC4CCCCC4)c(OC)c3)N[C@@](Cc3ccccc3)(C(=O)OC)[C@H]2C1=O`, for which the inhibition is 15.5%. As for `O=C(/C=C/c1cccc([N+](=O)[O-])c1)NCCSCc1ccco1`, the inhibition was 73.2% (active).

As for `O=C1NC(Cc2ccccc2)c2nc3ccc(Br)cc3c(=O)n2-c2cc3ccccc3cc21` (stereo not drawn), the inhibition was 30.7%.

For the compound `Cc1ccc(N2C(=O)C3N=NN(CC(=O)N4N=C(c5cccc6ccccc56)CC4c4ccccc4)C3C2=O)cc1` (stereo not drawn), the inhibition was 10.8%. In the case of `CC(C=Cc1ccccc1)=NNS(=O)(=O)c1ccc([N+](=O)[O-])cc1`, the inhibition is 71.2% (active). Consider `O=C(Nc1ccc(OC(F)(F)F)cc1)c1ccc2c(c1)no[n+]2[O-]`, for which the inhibition is 14.6%. Turning to `C#CCN(C[C@H]1[C@H](OC(=O)NC2CCCC2)[C@H](OC(=O)NC2CCCC2)C[C@H]2C(=O)N(c3ccccc3)C(=O)[C@@H]12)S(=O)(=O)c1ccc(C)cc1`, the inhibition is 48.3% (active). For the compound `Cc1ccc(C(=O)N/C(=C\c2cn(S(=O)(=O)N(C)C)c3ccccc23)C(=O)N2CCCC2)cc1`, the inhibition was 88.2% (active). In the case of `Cc1ccc(S/C(=N\S(=O)(=O)c2ccc(Cl)cc2)c2ccccc2)cc1`, the inhibition is 29.6%.

For `O=C1OCCN1C(=O)[C@H]1[C@H](c2ccc(Cl)cc2)C(c2cccc(Cl)c2)=NN1c1ccc(Br)cc1`, the inhibition was 15.5%.

For `Cc1ccc(C)c(NC(=O)CSc2nc3c(oc4ccccc43)c(=O)n2-c2ccccc2)c1`, the inhibition was 31.1%. For the compound `CCOC1=C2[C@H]([C@H]3C(=O)N(c4ccccc4)C(=O)[C@H]3C1)[C@@H](c1ccccc1)N(S(=O)(=O)c1ccc(C)cc1)[C@H]2c1ccccc1`, the inhibition was 32.3%. On to `CCOC(=O)N1CCN(Cc2nc3ccc([N+](=O)[O-])cc3c(=O)n2-c2cccc(OC)c2)CC1`, for which the inhibition was 76.1% (active). Consider `COc1ccccc1C1CC(=O)n2c(nc(-c3ccccc3)c2-c2ccccc2)S1` (stereo not drawn), for which the inhibition is 0.79%. For `Cc1nn(CCOc2ccc(Br)cc2)c(C)c1[N+](=O)[O-]`, the inhibition is 36.2% (active).

With `COc1ccc([C@@H]2[C@@H]3C(=O)N(C(C)(C)C)C(=O)[C@@H]3[C@]3(Cc4ccccc4)C(=O)N(c4cccc(Br)c4)C(=O)N23)cc1`, the inhibition was 46.4% (active). Regarding `Cc1ccc(NC(=O)c2nc[nH]c2C(=O)N[C@@H](CCCCNC(=O)OC(C)(C)C)C(=O)OC(C)(C)C)cc1`, the inhibition was 83.9% (active).

With `COc1ccc(C2Nc3ccccc3C(=O)N2c2ccc(Cl)cc2)cc1Cn1cc([N+](=O)[O-])cn1` (stereo not drawn), the inhibition is 41.9%. Then `O=C(Nc1nnc(SCc2ccccc2Cl)s1)c1cccc([N+](=O)[O-])c1`, with 51.7% (active); and `COc1ccc(NS(=O)(=O)c2cc(NC(=O)c3ccc(S(=O)(=O)N(C)C)cc3)ccc2N2CCOCC2)cc1`, with 9.83%; and `O=C(Oc1cccc(N2C(=O)C3C4c5ccccc5C(c5ccccc54)C3C2=O)c1)c1ccco1` (stereo not drawn), with 36.3% (active). Then `Cc1ccc(S(=O)(=O)c2nnn3c2nc(N2CCN(c4ccccn4)CC2)c2ccccc23)cc1`, with 25.4%; and `CCOc1ccc(Br)cc1S(=O)(=O)Nc1ccc(C(=O)OC(C)C(=O)N(C)c2ccccc2)cc1` (stereo not drawn), with 14.2%; and `COc1ccc(S(=O)(=O)N2CCCCC2)cc1NC(=O)c1cc([N+](=O)[O-])ccc1N1CCOCC1`, with 25.8%. Then `O=S(=O)(Nc1cccc(-n2cnnn2)c1)c1cnc(Cl)c(Cl)c1`, with 68% (active). Turning to `COc1ccc([N+](=O)[O-])cc1NC(=O)COC(=O)/C=C/c1ccco1`, the inhibition is 70.8% (active). As for `CCCCOC(=O)CNc1nnc(SCC(=O)OCC)[nH]c1=O`, the inhibition is 51% (active). Turning to `COc1ccc2c(c1)[C@H]1[C@H](CO2)[C@H](c2ccccc2)[C@]2(C)C(=O)Nc3cc(F)c(F)cc3C(=O)N12`, the inhibition was 34%. For `O=[N+]([O-])c1cc(Br)c(O)c(/C=N/Nc2nc3ccccc3s2)c1` the value was 16.1%.

Regarding `COc1ccc(NS(=O)(=O)c2cc(NC(=O)/C=C/c3cc(OC)c(OC)c(OC)c3)ccc2N2CCCCC2)cc1`, the inhibition was 19.7%.

For `CC(=O)c1sc(N/N=C/c2ccc(C(C)C)cc2)nc1C`, the inhibition is 19.8%. In the case of `CCOc1cc(/C=C(/C#N)c2ccc(Cl)cc2)cc(Cl)c1OCC(=O)O`, the inhibition is 63% (active). As to `O=C(COC(=O)c1cc([N+](=O)[O-])ccc1NCc1ccccc1)NC1CCCCC1`, the inhibition was 37.6% (active). For `CC(C)c1ccc2c(c1)c(SC(C)(C)C)c(CC(C)(C)C(=O)O)n2Cc1ccc(Cl)cc1` the value was 51.4% (active); for `CCCCCCCCCCCCN1[C@@H](CC(C)=O)c2cc(F)cc(F)c2S1(=O)=O`, 9.68%. For `O=C(Nc1ccc2ccccc2c1)/C(=C/c1cccc(Br)c1)NC(=O)c1ccco1`, the inhibition was 27.6%. For `CCOC1=C2CN(S(=O)(=O)c3ccc(C)cc3)[C@H](c3cccs3)C[C@H]2[C@H]2C(=O)N(c3ccccc3)C(=O)[C@H]2C1` the value was 33%; for `CC1(C(=O)NS(=O)(=O)c2ccc(C#N)cc2)CCN1C(=O)c1ccc(C2CCCCC2)cc1` (stereo not drawn), 71.8% (active); for `COc1ccc2nc(Nc3nc4cc5c(cc4s3)OCCO5)sc2c1`, 17.9%.

Consider `Cc1cccc(N=C2NC(=O)/C(=C/c3cn(C)c4ccccc34)S2)c1`, for which the inhibition was -6.27%. Turning to `Cc1cccc([C@@H]2[C@@H]3C(=O)N(Cc4ccccc4)C(=O)[C@@H]3[C@]3(Cc4ccc(Cl)cc4)C(=O)N(c4cccc(Cl)c4)C(=O)N23)c1`, the inhibition was 11.9%. Consider `O=C(Nc1ccc(C(F)(F)F)cc1)c1cccc(-n2cnnn2)c1`, for which the inhibition was 65.5% (active). Turning to `COc1ccc(-c2csc3nc(-c4ccccc4F)oc(=O)c23)cc1OC`, the inhibition is 57.9% (active). Then `O=[N+]([O-])c1ccc(CN2CC(N3CCC(c4ccccc4)CC3)CS2(=O)=O)cc1` (stereo not drawn), with 22.4%. For `Cc1cccc(NC(=O)c2cc([N+](=O)[O-])ccc2N2CCN(C)CC2)c1`, the inhibition was 54% (active).

Regarding `CNC(=O)/C(=C\C=C\c1ccccc1)NC(=O)c1ccc([N+](=O)[O-])cc1`, the inhibition was 91.7% (active). Take `O=c1oc(-c2ccco2)nc2sc3c(c12)CCCCC3`: the inhibition was 51% (active).

In the case of `O=C(NCCC1=CCCCC1)c1ccc(Cl)c([N+](=O)[O-])c1`, the inhibition is 61.2% (active). Then `COc1ccc(-c2nnc(SC(=O)N3c4ccccc4Sc4ccccc43)o2)cc1`, with 13.1%; and `COC(=O)c1cc(C(=O)NC(C)C2CC3CCC2C3)cc([N+](=O)[O-])c1` (stereo not drawn), with 59.5% (active); and `COc1cc(S(=O)(=O)N2CCOCC2)ccc1NC(=O)COc1ccc(N(C)S(=O)(=O)c2ccc(C)cc2)cc1`, with 7.91%. Then `O=C(Nc1ccc(C2CC2(Cl)Cl)cc1)c1cccc([N+](=O)[O-])c1` (stereo not drawn), with 19.8%; and `CC(C)Oc1ccc(Cc2n[nH]c(=S)n2Cc2ccccc2)cc1Cl`, with 39.1% (active). For the compound `O=c1ccc2c(-c3ccccc3S(=O)(=O)O)c3ccc(O)c(O)c3oc-2c1O`, the inhibition was 56.1% (active).

`Cc1nc2c(OCc3ccc(Cl)cc3Cl)cccn2c1N(C)CC1CC1`: the inhibition was 50% (active). For `COc1ccc(C2CC(c3ccccc3)=NN2C(=O)c2ccc(Cl)c([N+](=O)[O-])c2)cc1` (stereo not drawn), the inhibition is 21.3%. As for `Cc1ccc(N2C(=O)C3C(c4ccccc4)(C2=O)C3(c2ccccc2)c2ccccc2)cc1` (stereo not drawn), the inhibition is 4.09%. Turning to `COc1cc(-c2noc(C3CCCN(S(=O)(=O)c4cccc(Cl)c4)C3)n2)cc(OC)c1OC` (stereo not drawn), the inhibition was 30.8%. Consider `Cc1cccc(CS(=O)(=O)c2ncc(Cl)c(C(=O)Nc3ccc(F)cc3)n2)c1`, for which the inhibition was 53.2% (active).
